# Test results reported in the supplement of paper PMC11417369.
# The full ranking holds about 25,000 sequences; the median of “ln(normalized median fluorescence intensity)” is about 9.3, and the highest 2% start at about 10. The list comes from a sample in which the highest values are over-represented; it also holds similar and randomly drawn sequences.
# System: PF3D7_0420300 AP2 domain 1 (GST-tagged)
# Assay: gcPBM binding intensity (ln(normalized median fluorescence intensity)); higher = stronger DNA binding
# In short: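 In this array assay, P. falciparum DNA-binding domains with a GST tag, expressed in E. coli, were applied for 1 h to primer-extended double-stranded 36-bp intergenic genomic probes and negative controls on an Agilent 4 × 180k array. Bound protein was visualised with Alexa488 anti-GST antibody at 488 nm. Binding intensity is the highest Masliner-normalised natural-log median intensity across replicate spots of either probe orientation.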
row,Sequence,gcPBM binding intensity (ln)
1,CACAAAAAAAATTATACACACACACCCATATATATA [CACACA_site8255],9.99
2,AATACATACGGACACACACACACATATATATATATA [CACACA_site5884],10.2
3,GTTTCCTTAATATTCACACACATATCTATAATATAT [CACACA_site6959],9.87
4,ATATAAATAATATAAATACACACTAAAAAAAATATA [CACACA_site542],9.69
5,ATATATTTTTTCTTAACACACATATATAAAATAAAA [CACACA_site3500],9.24
6,AAATTTACAATACATTGTACATATTAATAATATTCC [XGTACX_site3646],9.17
7,TAGAAGCAGAAACACACACACATACATACACATACA [CACACA_site1467],9.99
8,GACATAAAATTCAAAGTGCATAAATAAAATAAACCC,9.49
9,TATACACCCTAAAATACACACACACCCACCCATATA [CACACA_site9380],10.3
10,AAAAAAAAAAAAAAAACACACAGAACAATATATAAA [CACACA_site4698],9.76
11,GGCAACATTTGAAACACACACACATACAAACAAACA [CACACA_site3307],9.97
12,GTTACACCAACAAACACACACACACCGACACCCAAA [CACACA_site5361],10.1
13,CTTAAAGGGAAAAATACACACATATAAATATTATGT [CACACA_site2225],9.47
14,ATAATTTGTGGACACACACACACACCGACATATATA [CACACA_site8718],10.2
15,ATGGGTATATTTCCACGTACAAAAAATCCGAATTGC [XGTACX_site1490],9.23
16,ACTTATTTATTTTTAGTGCATTTAGTTTTATTTTAT,9.63
17,TATACATAGAAACACACACACATATATATATATATA [CACACA_site2248],9.79
18,ATAAAAATAAAAAGTGTGCACACAAAAATATATATA [GTGCAC_site9931],9.9
19,TATTAATTATATTTATGTACATAATCATATTATTAT [XGTACX_site7938],9.37
20,TATAAAAAATATAATTGTACATAAAGGTTAAAATGT [XGTACX_site6138],9.47
21,TTTATTAATTTATAGTGTACATATTAATAATATATT [XGTACX_site7949],9.09
22,ATTCATTCATATGTTACACACACACCGACACATAAA [CACACA_site5749],10
23,GCCTATATGTTTAGTTGTACTCCTAATATTATTTGT [XGTACX_site6060],9.75
24,TTAAACCGTGGGAGCACACACACACCCCCACCCATA [CACACA_site331],10.2
25,AAAATTGTTATTTTATGTACTTATATTTATTTATTT [XGTACX_site3478],9.53
